Source: PubChem BioAssay (EPA / NIEHS)
Active and inactive are the calls of the source. How the source made its calls: active means hit-call score of the fitted dose curve at least 0.9, where 1 is the maximum; inactive means score below 0.9.

Read-out: matrix metalloproteinase-10 (MMP10), MMP10 (gene 4319)
Assay: LTEA_HepaRG_MMP10: Life Technologies and Expression Analysis (LTEA) Assay for matrix metalloproteinase-10 (MMP10) using HepaRG (AID 2283517)
Conditions: mRNA level, 48 h; actives raise or lower the signal
Experimental: LTEA_HepaRG is a cell based, multiplexed-readout assay that uses HepaRG, a human liver cell line, with measurements taken at 48 hours after chemical dosing on a 96-well plate.LTEA_HepaRG_MMP10 is one of 102 assay component(s) measured in the LTEA HepaRG cell culture assay. It is a marker of Fibrosis.Data from the assay component LTEA_HepaRG_MMP10 was analyzed into 1 endpoint. This assay endpoint, LTEA_HepaRG_MMP10, was analyzed with bidirectional fitting relative to DMSO as the negative control and baseline of activity. Using a type of inducible reporter, measures of mRNA induction for gain or loss-of-signal activity can be used to understand regulation of transcription factor activity. To generalize the intended target to other relatable targets, this assay endpoint is annotated to the protease intended target family, where the subfamily is matrix metalloproteinase.
A total of 1060 chemcials from the ToxCast library were tested in eight-point concentration-response experiments. Cell culture and cytotoxicity assays were conducted at Thermo Fisher Scientific's Custom Services facility (Madison, WI). A single lot of human HepaRG cells (Thermo Fisher Scientific, Frederick, MD) was used for the cell culture experiments. 96-well format collagen type I coated plates of human HepaRG cells were prepared using established methods. Briefly, cryopreserved HepaRG cells were thawed, plated at a density of approximately 100,000 cells/well in HepaRG Thaw, Plate, and General Purpose media (HPRG770, Thermo Fisher Scientific), and incubated for 48 hours. 0.5% DMSO was selected as vehicle control to balance the requisite need of DMSO in HepaRG cultures to maintain differentiation (for example, baseline metabolism, proportions of hepatocytes vs. cholangiocytes), while enabling further hepatic receptor pathway activation (for example, PXR and CAR) in response to chemical exposure. 48 hours after plating, the culture medium was replaced with HepaRG Serum-Free Incudtion Media. Cells were exposed to each test chemical in duplicate and maintained in CO2 incubators for another 48 hours. Chemical plates were thawed to room temperature and 200x concentrations of treatment groups were prepared. 8-point conentration-reponse curves were made with the highest exposure at 100 uM, followed by half-log dilutions, all in 0.5% DMSO. Each test plate contained variouse controls, induction positive controls (1mM phenobarbital), cytotoxicity positive controls ([…] aflatoxin B1), vehicle controls (0.5% DMSO), and total lysis controls (0.5% DMSO). Cell morphology images were taken using an Essen IncuCyte FLR automated microscope, with six 96-well plates imaged in about 24 minutes. Images were captured and exported and JPEG files. Spent culture media was transfered to black-well plates for the LDH assay, and remaining media was sorted at -80 C for later use. Cells were treated with RLT buffer and frozen until shipped for gene expression analysis. Total RNA was isolated from the cell suspension in 75 uL of Buffer RLT (Qiagen, Germantown, MD 20874) by Quintiles/Expression Analysis (Durham, NC) using a custom isolation procedure. Total RNA from each plate well was transferred to a preamplification plate. Fluidigm's 96.96 Dynamic ArrayTM (Fluidigm, Amsterdam, the Netherlands) technology was used for gene expression analyses by quantitative reverse transcription polymerase chain reaction (qRT-PCR, performed by Quintiles/Expression Analysis, Durham, NC)89. Standard TaqManTM Assays (Applied Biosystems/ThermoFisher Scientific, Foster City, CA) were used to assess the expression of 93 genes selected based on their selectivity and sensitivity to important hepatic receptors known to be modulated by environmental chemicals; importance in human hepatocyte functionality; and hepatotoxicity. […]

outcome, inactive:
CC(C)(c1cc(Br)c(O)c(Br)c1)c1cc(Br)c(O)c(Br)c1
C[C@]12CC[C@@H]3c4ccc(O)cc4CC[C@H]3[C@@H]1CC[C@H]2O
CCO[Si](CCCNC(N)=O)(OCC)OCC
CCCCOC(=O)CC(CC(=O)OCCCC)(OC(C)=O)C(=O)OCCCC
Cc1occc1C(=O)Nc1ccc(C(=O)N2CCC(F)(F)/C(=C\C(=O)N3CCC(N4CCCCC4)CC3)c3ccccc32)cc1
O=C1c2ccccc2C(=O)N1CCc1noc(-c2ccc(CN3CCCCCC3)s2)n1
c1ccc2ccccc2c1
CO[C@H]1/C=C/O[C@@]2(C)Oc3c(C)c(O)c4c(O)c(c(/C=N/N5CCN(C)CC5)c(O)c4c3C2=O)NC(=O)/C(C)=C\C=C\[C@H](C)[C@H](O)[C@@H](C)[C@@H](O)[C@@H](C)[C@H](OC(C)=O)[C@@H]1C
O=C(OCCCCCCOC(=O)c1ccccc1)c1ccccc1
COc1cccc([C@H](O)C2CCN(CCc3ccc(F)cc3)CC2)c1OC
C[C@]12CC[C@@H]3c4ccc(O)cc4CC[C@H]3[C@@H]1CCC2=O
CC(C)(O)c1ccc(CNC(=O)c2cccnc2Oc2ccc3nonc3c2)cc1
CCCCCCCCCCCO
CCOC(=O)O[C@H](C)OC(=O)c1ccc2c(c1)cc(C(=O)NC1CCN(C(C)C)CC1)n2Cc1cc(-c2ccc(Cl)s2)on1
Oc1ccc2ccccc2c1
CCCCCCCC[Si](OCC)(OCC)OCC
Cc1ccc2oc(CN(Cc3ccccc3)C(=O)Nc3c(F)cc(F)cc3F)c(-c3ccc(Cl)cc3)c2c1
O=c1c(-c2ccc(O)cc2)coc2cc(O)cc(O)c12
NCc1cccc(C2CCN(C(=O)c3ccc(C#Cc4ccccc4F)o3)CC2)c1
O=c1ccc2ccccc2o1
CCCCCCCCOC(=O)c1cc(O)c(O)c(O)c1
CCCC(=O)OCCC(C)C
CCCOC(=O)c1cc(O)c(O)c(O)c1
CCCCCCCCCCCCO
COCC(C)OCC(C)OCC(C)O (stereo not given)
CC1=CC(=O)/C(=C(/C)O)C(=O)O1
O=CCCCC=O
Cc1cn([C@H]2C[C@H](N=[N+]=[N-])[C@@H](CO)O2)c(=O)[nH]c1=O

AC50, active:
CC(=O)N1CCN(c2ccc(OC[C@H]3CO[C@](Cn4ccnc4)(c4ccc(Cl)cc4Cl)O3)cc2)CC1 16.7 µM
Cc1cc(F)ccc1-c1cc(N2CC[C@@H](O)[C@H]2CO)ncc1N(C)C(=O)C(C)(C)c1cc(C(F)(F)F)cc(C(F)(F)F)c1 68.7 µM
Cc1oc2c(NC(=O)c3c(Cl)cccc3Cl)cccc2c1C(C)(C)O 70.8 µM
CN(C[C@@H](CC[N+]12CCC(C3CCCCC3)(CC1)CC2)c1ccc(Cl)c(Cl)c1)C(=O)c1cc(C(F)(F)F)cc(C(F)(F)F)c1 9.43 µM
O=C(O)Cc1cc(I)c(Oc2ccc(O)c(I)c2)c(I)c1 81 µM
Clc1ccccc1C(c1ccccc1)(c1ccccc1)n1ccnc1 25.2 µM
Cc1c2ccccc2c(C)c2c1ccc1ccccc12 79.5 µM
CC(C)(C)c1cc(/C=C2\SC(N)=NC2=O)cc(C(C)(C)C)c1O 49.9 µM
CN(C)C(=O)C1(N2CCCCC2)CCN(CC[C@@]2(c3ccc(Cl)c(Cl)c3)CN(C(=O)c3ccccc3)CCO2)CC1 77.1 µM
O=C(Nc1ccc(Cl)cc1)Nc1ccc(Cl)c(Cl)c1 27.6 µM
CCN(CC)C(=O)c1cc(S(=O)(=O)Cc2ccccc2)c(N2CCC(c3ccccc3)CC2)cc1N(CC)CCN(C)C 30.5 µM
CCN(Cc1cccnc1)C(=O)c1cccc(Cl)c1[C@]1(C)C(=O)N(Cc2ccc(OC)cc2OC)c2ccc(Cl)cc21 17.7 µM
